# Laboratory results published in PubChem BioAssay AID504652 (National Center for Advancing Translational Sciences (NCATS), 2011).
# Among all 360,000 compounds or so, about 11,000 (3.1%) were called active. This is one part of a sample in which actives are shown more often than they occur. Cut-off read from the data, not from the text of the source: active = activity change below about -30%; inactive = the rest.
# Target: D(1A) dopamine receptor (Homo sapiens) (UniProt P21728)
# Assay: Antagonist of Human D 1 Dopamine Receptor: qHTS
# Settings: HEK293 TREx D1 cells, calcium flux, dopamine EC80; at 10 µM; active compounds read low
# How it was run: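 Antagonism measured as reduced calcium response to an EC80 dopamine addition following 180 s compound pre-read; cells were inducible HEK293 Trex D1 plated overnight at 30 C, read kinetically at 1 cycle/sec.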
# % is set by controls: 0 for no effect and ±100 for the full control effect.
# Chain of D(1A) dopamine receptor (Homo sapiens) (P21728 whole entry, looked up): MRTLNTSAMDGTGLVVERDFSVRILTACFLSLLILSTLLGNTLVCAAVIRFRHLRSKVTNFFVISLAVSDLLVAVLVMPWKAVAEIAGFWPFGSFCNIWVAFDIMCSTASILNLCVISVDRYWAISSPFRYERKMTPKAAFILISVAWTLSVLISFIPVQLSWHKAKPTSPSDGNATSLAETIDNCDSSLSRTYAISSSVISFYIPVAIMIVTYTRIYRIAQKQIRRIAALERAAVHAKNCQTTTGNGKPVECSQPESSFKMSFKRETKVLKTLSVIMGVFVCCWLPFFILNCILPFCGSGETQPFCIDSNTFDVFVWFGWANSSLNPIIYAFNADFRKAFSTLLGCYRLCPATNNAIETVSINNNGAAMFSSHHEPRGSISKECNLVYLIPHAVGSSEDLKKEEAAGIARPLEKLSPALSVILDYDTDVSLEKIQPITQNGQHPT
row,Compound,"activity change, negative = inhibition"
1,CCOc1ccc(C(=O)Nc2ccc(S(=O)(=O)NCC3CCCO3)cc2)cc1OCC (configuration not stated),-38.2% (active)
2,O=c1c2ccccc2[nH]c(=S)n1CCN1CCC(=C(c2ccc(F)cc2)c2ccc(F)cc2)CC1,-22.1% (inactive)
3,CCn1cc(CN2CCC(C(=O)Nc3cccc(-c4cccc(Cl)c4)c3)CC2)c(C)n1,-1.32% (inactive)
4,Cc1ccc(NC(=O)Nc2sc3nc4n(c(=O)c3c2C)CCC(C)CC4)c(Cl)c1 (configuration not stated),10.9% (inactive)
5,Oc1ccccc1-c1nc(/C=C/c2ccc(F)cc2)no1,3.54% (inactive)
6,CCN(c1ccc(Cl)cc1)S(=O)(=O)c1nnc(NC(=O)c2ccco2)s1,-1.57% (inactive)
7,COc1cc(OC)cc(C(=O)Nc2c(C(=O)Nc3ccc(F)cc3)oc3ccccc23)c1,-9.05% (inactive)
8,O=C(CSc1ncn[nH]1)Nc1ccnc2ccccc12,-18.5% (inactive)
9,Cc1ccc(S(=O)(=O)N2CC(=O)Nc3ccccc32)cc1C,7.51% (inactive)
10,CCC1CCCCN1C(=O)Cn1c(=O)n(CCCCCC(=O)NCc2ccccc2)c(=O)c2sccc21 (configuration not stated),-26.9% (inactive)
11,O=C(c1cc(-c2ccc(Cl)cc2)on1)N1CCN(c2ccccc2)CC1,8.05% (inactive)
12,CN1CCN(C(=O)C2C3C=CC(C3)C2C(=O)O)CC1 (configuration not stated),-15.3% (inactive)
13,Cc1ccn(CC(=O)N2N=C(C(F)F)CC2(O)C(F)F)n1 (configuration not stated),3.73% (inactive)
14,N#C/C(=C\N1CCOCC1)S(=O)(=O)c1ccc(Cl)cc1,-41.8% (active)
15,CC(C)S(=O)(=O)c1oc(-c2ccc(F)cc2)nc1S(=O)(=O)c1ccc(F)cc1,6.44% (inactive)
16,CCOc1ccc(-c2cc3c(=O)n(CC(=O)NCc4ccc(OC)cc4)ccn3n2)cc1,8.73% (inactive)
17,Oc1cc2c(cc1O)CN(C(=S)NCCc1ccc(Cl)cc1)CCC2,-90.5% (active)
18,CC1CCN(S(=O)(=O)c2ccc3ncn(CC(=O)N(C)C4CCCCC4)c(=O)c3c2)CC1,-7.06% (inactive)
19,c1ccc2cc(OCCN3CCCC3)ccc2c1,12.7% (inactive)

row,Compound,"activity change, negative = inhibition"
1,Cc1noc2ncnc(NCc3ccccc3Cl)c12,-4.33% (inactive)
2,O=S(=O)(NCC(c1ccccc1)N1CCc2ccccc21)c1ccccc1 (configuration not stated),6.46% (inactive)
3,Cc1ccc(NC(=O)c2oc3ccc(S(=O)(=O)N4CCCCC4)cc3c2C)cc1Cl,0.571% (inactive)
4,Cc1ccc(CCNC(=O)c2ccc3c(c2)nc2n3CCC(C)C2)cc1 (configuration not stated),-13.4% (inactive)
5,CNS(=O)(=O)c1cccc(C(=O)NCC2CCCCC2)c1,15.5% (inactive)
6,O=C(Nc1ccc2nc(SCCOc3ccccc3)sc2c1)c1ccco1,-3.21% (inactive)
7,CCc1ccc(S(=O)(=O)n2ccnc2)cc1,-16.9% (inactive)
8,COc1ccccc1-n1c(C)nc2cc(C(=O)NCc3ccc4c(c3)OCO4)ccc21,-36.2% (active)
9,Cc1nc2sc(C)c(C)n2c(=O)c1S(=O)(=O)NCCc1ccc(Cl)cc1,-2.78% (inactive)
10,CC(C)(C)NC(=O)/C(=C/c1cccnc1)NC(=O)c1ccco1,-13.6% (inactive)
11,O=C(C1=C(O)C(=O)N(Cc2ccccc2)C1c1ccco1)c1ccco1 (configuration not stated),-36.2% (active)
12,Brc1cccc(-c2nnn3c2nc(NC2CCCCC2)c2ccccc23)c1,11.9% (inactive)
13,NS(=O)(=O)c1ccc2nc(NC(=O)C3=COCCO3)sc2c1,1.85% (inactive)
14,CN(CC(=O)Nc1ccc(Cl)cc1)C(=O)c1ccc(COc2ccccc2)cc1,3.34% (inactive)
15,CCCCN1CC(c2nc3ccccc3n2CCCCOc2ccc(C)cc2C)CC1=O (configuration not stated),-5.31% (inactive)
16,CN(C)CCCn1c(=O)n(Cc2ccccc2)c(=O)c2c3c(sc21)CCCCC3,3.11% (inactive)
17,CCN(CC)C(=O)CCC(=O)Nc1ccc(C(=O)OC)cc1,-2.84% (inactive)
18,CC(C)NC(=O)NC(=O)CSc1nnc(-c2ccccc2F)n1N,2.73% (inactive)
19,COc1ccc(N2CCN(CCNC(=O)c3nnc(Cc4c(F)cccc4Cl)o3)CC2)cc1,5.46% (inactive)

row,Compound,"activity change, negative = inhibition"
1,Cc1cccc(NC(=O)c2cc3c(C)nn(-c4ccccc4)c3s2)c1,1.08% (inactive)
2,COCCCNCCOCCOc1ccc(Cl)cc1Br,-34.7% (active)
3,COC(=O)c1ccc(C2C(C(=O)Nc3ccccc3)=C(C)Nc3nc4ccccc4n32)cc1 (configuration not stated),6.56% (inactive)
4,CCc1ccccc1NC(=O)CSc1nnc(-c2ccccc2)c(-c2ccccc2)n1,6.16% (inactive)
5,Cc1ccc2[nH]c(=O)c(CN(CC3COCCO3)C(=O)Nc3ccccc3C)cc2c1 (configuration not stated),-8.28% (inactive)
6,N#Cc1nc(-c2ccc(OCc3ccccc3)cc2)oc1NCCCN1CCOCC1,-46.5% (active)
7,CCC(CC)c1nnc(NC(=O)c2nn(C)c(=O)c3ccccc23)s1,0.594% (inactive)
8,O=C(O)C1CCCN1S(=O)(=O)c1ccc2c(c1)CCC2 (configuration not stated),-38.4% (active)
9,CN(C)c1ccc(C(CNS(=O)(=O)c2cc(F)ccc2F)N2CCOCC2)cc1 (configuration not stated),-3.66% (inactive)
10,COC(=O)c1ccccc1NC(=O)c1cnn(-c2ccc(F)cc2)c1-n1cccc1,15% (inactive)
11,COC(=O)c1ccccc1NS(=O)(=O)c1ccc2[nH]c(=O)[nH]c2c1,9.8% (inactive)
12,CC(C)(C)OC(=O)N1CCC(c2c(C(=O)Nc3ccc4c(c3)OCO4)cnn2-c2ccccc2)CC1,1.48% (inactive)
13,CN(C)c1cc(-c2ccc(F)cc2)oc(=O)c1Cl,-37.9% (active)
14,CCN1CCN(Cc2c(O)ccc3oc(C)c(C(=O)Nc4ccc(C)cc4C)c23)CC1,7.06% (inactive)
15,O=C(Nc1ccc(OC(F)(F)F)cc1)c1cc2c(=O)n3ccccc3nc2s1,-3.02% (inactive)
16,Cc1ccc(C)c(N2CCN(C(=O)CCc3c(C)nc4c(c3C)c(=O)n(C)c(=O)n4C)CC2)c1,7.99% (inactive)
17,COC(=O)C1(C)NC(c2ccc(F)cc2)C2C(=O)N(c3ccccc3)C(=O)C21 (configuration not stated),0.925% (inactive)
18,O=C(NCc1ccco1)c1ccc(NS(=O)(=O)c2cccc([N+](=O)[O-])c2)cc1,-51.9% (active)
19,CC(=O)NCC(=O)N1CCC(n2nccc2NC(=O)CCCc2ccccc2)CC1,-10.3% (inactive)
